Source: PubChem BioAssay (EPA / NIEHS)
Several values for one entry are separate records, joined by “and”; a condition that tells them apart may be missing. Equal entries are not always repeated. Records with an inconclusive call do not appear. Where a structure was tested more than once in an assay, its records may differ in their call. Activity calls are given as the source filed them. Rule for the calls, unless noted: active = hit-call score of the fitted dose curve at least 0.9, where 1 is the maximum; inactive = score below 0.9.

Columns and labels:
[1] = read-out: Interleukin-8 (IL8), CXCL8 (gene 3576); assay: BSK_3C_IL8: BioMAP Diversity Plus: 3C Assay for Interleukin-8 (IL8) Biomarker Activity (AID 2283020); settings: primary human endothelial cells (HUVEC); actives raise or lower the signal
Outline: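 Primary human umbilical vein endothelial cells were dosed for 24 h. IL-8 was quantified by ELISA and fitted bidirectionally against DMSO. Cytotoxicity was assessed in parallel cultures by SRB staining at 560 nm.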

[2] = read-out: Monokine induced gamma interferon (MIG), CXCL9 (gene 4283); assay: BSK_3C_MIG: BioMAP Diversity Plus: 3C Assay for Monokine induced gamma interferon (MIG) Biomarker Activity (AID 2283021); settings: primary human endothelial cells (HUVEC); actives raise or lower the signal;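 for AC50: MIG protein level measured by immunoassay in the treated endothelial cultures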
Outline: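 HUVEC primary endothelial cultures dosed with chemical; MIG quantified by ELISA at 24 h. Data fitted bidirectionally against DMSO control, with parallel SRB total-protein staining for cytotoxicity.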

[3] = molecular target: human Vitamin D Receptor (VDR), VDR (gene 7421) (UniProt P11473); assay: ATG_VDR_TRANS: Attagene TRANS-FACTORIAL HepG2 Assay for human Vitamin D Receptor (VDR) (AID 2283022; active = hit-call score of the fitted dose curve at least 0.9, where 1 is the maximum)
Outline: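 Steps: transfect HepG2 with GAL4-UAS-driven reporter constructs; dose compounds 24 h; isolate RNA, reverse-transcribe, PCR-amplify with 6-FAM-labelled primer extension and HpaI digestion; quantify fragments by capillary electrophoresis relative to DMSO.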

[4] = BSK_3C_SRB: Viability Assessment in the BioMAP Diversity Plus: 3C Assay (AID 2283023); settings: primary human endothelial cells (HUVEC);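 note: cells read 24 h after compound dosing; fitted both ways against DMSO so a hit may be signal rise or drop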
Outline: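 Absorbance at 560 nm of sulforhodamine B-stained (0.1%) total protein served as a cytotoxicity readout in human umbilical vein endothelial cells, 24 h after chemical treatment. Signal was fitted bidirectionally relative to DMSO.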

[5] = read-out: Matrix Metallopeptidase 1 (MMP1), MMP1 (gene 4312); assay: BSK_BE3C_MMP1: BioMAP Diversity Plus: BE3C Assay for Matrix Metallopeptidase 1 (MMP1) Biomarker Activity (AID 2283024); settings: primary human bronchial epithelial cells; actives raise or lower the signal
Outline: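 Human primary bronchial epithelial cells (BE3C system) dosed for 24 h; MMP-1 quantified by ELISA. Bidirectional fit against DMSO; cytotoxicity tracked in parallel cultures by SRB total-protein staining.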

[6] = BSK_3C_Vis: BioMAP Diversity Plus: 3C Assay for Morphology Visualization (AID 2283025); settings: primary human endothelial cells (HUVEC);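 note: fitted both ways so gain or loss versus DMSO counts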;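 for AC50: light microscopy image of cell morphology used as background control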
Outline: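 Human umbilical vein endothelial cell morphology was inspected by light microscopy 24 h after chemical dosing; scored bidirectionally relative to DMSO.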

[7] = read-out: Pselectin, SELP (gene 6403); assay: BSK_4H_Pselectin: BioMAP Diversity Plus: 4H Assay for Pselectin Biomarker Activity (AID 2283026); settings: primary human endothelial cells (HUVEC); actives raise or lower the signal
Outline: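 Primary human umbilical vein endothelial cells were treated 24 h, and cell-surface P-selectin was then quantified by ELISA. Bidirectional fit versus DMSO; cytotoxicity checked in parallel cultures by SRB total-protein staining.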

[8] = BSK_4H_SRB: Viability Assessment in the BioMAP Diversity Plus: 4H Assay (AID 2283027); settings: primary human endothelial cells (HUVEC);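 note: cells exposed to compound for 24 h before staining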;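 for AC50: curves fitted both ways versus DMSO so AC50 may be loss or gain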
Outline: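 Absorbance at 560 nm of SRB-stained total protein served as the viability read-out in confluent primary human umbilical vein endothelium 24 h after chemical treatment. Curves were fitted bidirectionally against DMSO as negative control.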

[9] = BSK_BE3C_SRB: Viability Assessment in the BioMAP Diversity Plus: BE3C Assay (AID 2283028); settings: primary human bronchial epithelial cells;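 for AC50: fitted both ways so AC50 may mark signal gain or loss versus DMSO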
Outline: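 Cells (human bronchial epithelial, primary) are treated with chemicals, and after 24 h the parallel cultures are fixed in 10% TCA. These are then stained with 0.1% SRB and read at 560 nm. Gain or loss of signal is fitted relative to DMSO.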

[10] = read-out: Thrombomodulin, THBD (gene 7056); assay: BSK_3C_Thrombomodulin: BioMAP Diversity Plus: 3C Assay for Thrombomodulin Biomarker Activity (AID 2283029); settings: primary human endothelial cells (HUVEC); actives raise or lower the signal
Outline: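 Human umbilical vein endothelial cells were exposed to chemicals for 24 h; cell-surface thrombomodulin quantified by ELISA, with bidirectional fitting against DMSO baseline.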

Measured: AC50

human Vitamin D Receptor (VDR), VDR (gene 7421), sequence (P11473 whole entry, looked up, the tested form may be a part): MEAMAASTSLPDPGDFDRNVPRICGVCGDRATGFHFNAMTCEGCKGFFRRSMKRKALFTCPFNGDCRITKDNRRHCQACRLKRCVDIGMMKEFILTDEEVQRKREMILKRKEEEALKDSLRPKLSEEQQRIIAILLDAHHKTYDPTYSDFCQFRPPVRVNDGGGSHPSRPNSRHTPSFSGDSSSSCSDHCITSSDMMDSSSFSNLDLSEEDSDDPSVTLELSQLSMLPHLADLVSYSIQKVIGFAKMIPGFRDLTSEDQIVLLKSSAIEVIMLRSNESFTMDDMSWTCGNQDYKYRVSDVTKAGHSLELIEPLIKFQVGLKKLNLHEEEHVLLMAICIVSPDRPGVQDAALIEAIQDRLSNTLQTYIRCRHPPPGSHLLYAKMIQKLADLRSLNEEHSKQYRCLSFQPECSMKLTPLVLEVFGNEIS

CC(C)(C)c1ccc(CSc2cnn(C(C)(C)C)c(=O)c2Cl)cc1
inactive: [2] | [3] | [5] | [10]
active: [1] 7.27 µM | [4] 10.9 µM | [6] 15.2 µM | [7] 11.1 µM | [8] 16.5 µM | [9] 7.9 µM

COC(=O)C=C(C)OP(=O)(OC)OC
not listed: [3]
inactive: all other assays above

CCNc1nc(Cl)nc(NC(C)C)n1
inactive: all assays above

CCOc1cc(Oc2ccc(C(F)(F)F)cc2Cl)ccc1[N+](=O)[O-]
active: [4] 14.1 µM | [5] 7.63 µM | [9] 6.77 µM | [10] 4.94 µM
not listed: [3]
inactive: all other assays above

CCOP(=S)(OCC)SCn1c(=O)oc2cc(Cl)ccc21
active: [4] 30.2 µM | [6] 39 µM | [7] 29.6 µM
not listed: [3]
inactive: all other assays above

O=C(O)c1nc(Cl)ccc1Cl
inactive: [1] | [2] | [4] | [5] | [6] | [7] | [8] | [9] | [10]
active: [6] 39 µM

COC(=O)N(OC)c1ccccc1COc1ccn(-c2ccc(Cl)cc2)n1
inactive: [2] | [5]
active: [1] 13.5 µM | [4] 20 µM | [6] 13.7 µM | [7] 20 µM | [8] 10.5 µM | [9] 28.1 µM | [10] 3.97 µM

Oc1ccccc1-c1ccccc1
inactive: all assays above

CCCC1COC(Cn2cncn2)(c2ccc(Cl)cc2Cl)O1 (centres undefined)
inactive: all assays above

CC(C)C1(C)N=C(c2nc3ccccc3cc2C(=O)O)NC1=O (centres undefined)
not listed: [3]
inactive: all other assays above

Cc1c(F)c(F)c(COC(=O)C2C(/C=C(\Cl)C(F)(F)F)C2(C)C)c(F)c1F (centres undefined)
active: [4] 13.7 µM | [6] 9.8 µM
not listed: [9]
inactive: all other assays above

C#CCOS(=O)OC1CCCCC1Oc1ccc(C(C)(C)C)cc1 (centres undefined)
inactive: [5] | [10]
active: [1] 7.04 µM | [2] 20 µM | [4] 12.3 µM | [6] 5.07 µM | [7] 3.97 µM | [8] 11.3 µM | [9] 22.7 µM

Fc1ccc(Oc2ccnc3cc(Cl)cc(Cl)c23)cc1
active: [1] 31.5 µM | [2] 31.2 µM | [4] 22.9 µM | [5] 35.9 µM | [6] 29.4 µM | [7] 23 µM | [8] 30.8 µM | [9] 32.8 µM
inactive: [10]

CCc1nn(C)c(C(=O)NCc2ccc(C(C)(C)C)cc2)c1Cl
active: [1] 20 µM | [2] 34 µM | [4] 25.3 µM | [6] 37.2 µM | [7] 26.9 µM | [8] 33.7 µM | [9] 30.2 µM
inactive: [5] | [10]

COc1nc(C)nc(NC(=O)NS(=O)(=O)c2ccccc2CCC(F)(F)F)n1
inactive: all assays above

N#CC(CCc1ccc(Cl)cc1)(Cn1cncn1)c1ccccc1 (centres undefined)
active: [4] 20 µM | [6] 39 µM | [9] 13.5 µM
not listed: [3]
inactive: all other assays above

CCON=C(CC)C1=C(O)CC(c2c(C)cc(C)cc2C)CC1=O (centres undefined)
not listed: [3]
inactive: all other assays above

COc1nc(C)nc(NC(=O)NS(=O)(=O)c2ccccc2Cl)n1
inactive: all assays above

N#Cc1cc(Br)c(O)c(Br)c1
active: [4] 20 µM | [7] 16.5 µM | [8] 19 µM
not listed: [3]
inactive: all other assays above

COP(N)(=O)SC (centres undefined)
not listed: [3]
inactive: all other assays above

CCCCC(CC)COC(=O)c1ccccc1C(=O)OCC(CC)CCCC (centres undefined)
active: [4] 10.5 µM | [6] 39 µM | [7] 15.6 µM | [9] 11 µM
not listed: [3]
inactive: all other assays above

CO/C=C(/C(=O)OC)c1ccccc1Oc1cc(Oc2ccccc2C#N)ncn1
active: [2] 38.1 µM and 33.2 µM and 32.7 µM | [4] 20 µM [middle of 4 runs] | [6] 39.6 µM and 42 µM | [7] 31.7 µM and 21.1 µM | [8] 26.7 µM and 16.4 µM and 24.2 µM
inactive: [2] | [3] | [5] | [6] | [7] | [8] | [9] | [10]

CNC(=O)ON=CC(C)(C)SC
not listed: [3]
inactive: all other assays above

CS/C(C)=N/OC(=O)N(C)SN(C)C(=O)O/N=C(\C)SC
inactive: [5] | [10]
active: [1] 29.7 µM | [2] 35.1 µM | [4] 26.5 µM | [6] 11.9 µM | [7] 19.9 µM | [8] 29.6 µM | [9] 28.6 µM

CC(Oc1ccc(Cl)cc1Cl)C(=O)O (centres undefined)
not listed: [3]
inactive: all other assays above

COc1nc(NC(C)C)nc(NC(C)C)n1
active: [10] 0.148 µM
inactive: all other assays above

COP(=S)(OC)Oc1nc(Cl)c(Cl)cc1Cl
active: [4] 20 µM | [6] 39 µM | [7] 20 µM
not listed: [3]
inactive: all other assays above

Cc1cc(Cl)ccc1OCC(=O)O
not listed: [3]
inactive: all other assays above
